This is an account of results in PubChem BioAssay AID1861 (The Scripps Research Institute Molecular Screening Center, 2009).

About 3,100 (1.1%) of roughly 290,000 compounds were called active. The full list was thinned out, with actives kept by preference. Values without a mark were called inactive. No stated cut-off is given here; in the data, active means inhibition above about 16% (passing the limit was not always enough); inactive means the rest.

For orientation: inhibition means the drop in the measured response relative to a control, in per cent.

In the test the target is Neuropeptides B/W receptor type 1 (Homo sapiens) (UniProt P48145). The test can be described thus: blockers of human neuropeptide B/W receptor 1 – cell-based, fluorescence, single concentration, primary screen (AID 1861).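 Further: cells stimulated with the agonist NPW; 0% = agonist with vehicle and 100% = vehicle without agonist.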 The note with it: GPR7-expressing cells, fluorescence antagonist assay; at 4.4 µM; hits give high values.
Neuropeptides B/W receptor type 1 (Homo sapiens), sequence (P48145 whole entry, looked up): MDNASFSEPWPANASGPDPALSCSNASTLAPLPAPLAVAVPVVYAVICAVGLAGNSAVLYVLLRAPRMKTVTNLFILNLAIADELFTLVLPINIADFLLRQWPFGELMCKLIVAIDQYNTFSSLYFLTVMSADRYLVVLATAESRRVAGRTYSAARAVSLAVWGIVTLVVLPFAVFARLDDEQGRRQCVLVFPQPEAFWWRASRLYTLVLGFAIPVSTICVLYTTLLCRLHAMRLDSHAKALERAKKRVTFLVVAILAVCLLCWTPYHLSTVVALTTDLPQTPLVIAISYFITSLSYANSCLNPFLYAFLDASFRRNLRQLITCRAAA
Regarding `COc1ccc(F)cc1S(=O)(=O)N1CCCCC1`, the inhibition is -5.33%. The result for `O=C(c1cc2ccccc2o1)N1CCN(Cc2ccccc2)CC1` reads -6.86%; that for `COc1cc2ccccc2cc1C(=O)Nc1ccc(NC(=O)c2cccs2)cc1`, -3.15%; that for `CN(c1cccc(NC(=O)Nc2ccc(Cl)cc2)c1)S(C)(=O)=O`, 35.6% (active).

For the compound `CN(c1ccccc1)S(=O)(=O)c1ccc(C(=O)NCCc2ccccc2)cc1`, the inhibition was 23.9% (active). On to `N#CC1=C(SCc2ccccc2)NC(=O)C(C#N)C12CCCC2` (stereo not given), for which the inhibition was -8.17%.

For `O=C(Nc1ccc(C2CC2(Cl)Cl)cc1)c1cccc([N+](=O)[O-])c1` (stereo not given), the inhibition was -6.54%.

On to `CSc1ccccc1NC(=O)CN(C)CC(=O)Nc1ccc(Cl)cc1[N+](=O)[O-]`, for which the inhibition is 12.5%. Next, `Cc1ccc(N2C(=O)C3C4C=CC(CC4)C3C2=O)cc1Cl` (stereo not given): -5.89%; `O=C(Nc1cccc2ccccc12)c1onc2c1CCCC2`: -5.72%; `Cc1cccc(N2CCN(C(=O)COCc3cc(-c4ccc5c(c4)OCO5)on3)CC2)c1C`: 14%.

With `CC1CCCN(CCCNC(=O)CN2C(=O)COc3ccc(S(=O)(=O)N4CCOCC4)cc32)C1` (stereo not given), the inhibition is -10.9%. On to `CCC(C(=O)Nc1ccc2c(c1)OCCO2)c1ccccc1` (stereo not given), for which the inhibition is -8.4%.

As to `CCC(Cc1ccccc1)NC(=O)C1CCCCC1` (stereo not given), the inhibition was -7.32%.

Take `O=C(Cc1ccc(Cl)cc1)NC(=S)Nc1ccccc1O`: the inhibition is 80.2% (active). On to `CN(C)S(=O)(=O)N1CCC(Oc2cccc(C(=O)NCCCC3CCCC3)c2)CC1`, for which the inhibition was 34.4% (active). On to `COCc1ccc(C(=O)NC2CC(C)(C)Cc3c2cnn3-c2ccc(C)cc2)o1` (stereo not given), for which the inhibition is -0.16%.

Regarding `Cc1cccc(-n2c(SCC(=O)Nc3cccc(S(=O)(=O)NC4=NCCCCC4)c3)nc3ccccc3c2=O)c1C`, the inhibition was 27.4% (active). The result for `CCN1C(=NCc2ccc(OC)cc2)N[C@@H](CCc2ccccc2)[C@H](C(=O)NCc2ccc(OC)cc2)[C@H]1C` reads 14%; that for `COc1ccccc1OCCOc1ccc(/C=C2\C(=N)N3N=C(C)SC3=NC2=O)cc1`, 21%. With `O=C(COc1ccccc1)NCc1ccc2c(c1)OCO2`, the inhibition was 26% (active). As for `O=C(COc1ccc(Cl)cc1)N1CCN(c2cccc(C(F)(F)F)c2)CC1`, the inhibition was -8.3%. Next, `COc1ccccc1CNC(=O)c1ccc(N(C)S(=O)(=O)c2ccc(C)cc2)cc1`: -3.56%.

Regarding `O=C(CSc1nnnn1-c1ccccc1)NCc1ccco1`, the inhibition is -5.34%. Next, `CCc1nc(Nc2ccc(NC(C)=O)cc2)c2oc3ccccc3c2n1`: -6.65%; `CC(C)CC(CCc1ccccc1)OS(N)(=O)=O` (stereo not given): -8.91%. Consider `Cc1ccc(N2CCN(c3ccc([N+](=O)[O-])cn3)CC2)c(C)c1`, for which the inhibition was 15.6%.

As for `O=C(Nc1ccccc1)c1nnsc1S(=O)(=O)c1ccc(Cl)cc1`, the inhibition is 42.6% (active).

Take `Clc1ccc(C[n+]2cc(-c3ccccc3)n3c2CCC3)cc1`: the inhibition is -5.39%. Regarding `Cc1ccc(S(=O)(=O)N2CCC(C(=O)N[C@@H](C)C(=O)NCc3ccco3)CC2)cc1`, the inhibition is 2.63%.

As for `CC(=O)Nc1ccc(Oc2ccc3c(c2)C(=O)NC3=O)cc1`, the inhibition is 7.14%. `Cc1ccc(S(=O)(=O)CC(=O)Nc2c(C)n(C)n(-c3ccccc3)c2=O)cc1`: the inhibition is 1.37%.

For the compound `Cc1cc(C(=O)NCCc2ccc(Cl)cc2)c(C)o1`, the inhibition was -6.42%. Regarding `CCCCN(CC)C(=O)c1ccc2c(c1)OCO2`, the inhibition is 11.2%. With `Cc1cccc(Oc2c([N+](=O)[O-])c(=O)n(C)c3ccccc23)c1`, the inhibition is -3.17%. With `COc1ccc(C(=O)Nc2ccc(NC(=O)C(C)C)nc2)cc1`, the inhibition is 19.8%.

For `CCc1ccc(N(C(=O)c2csnn2)C(C(=O)NC2CCCCC2)c2cccnc2)cc1` (stereo not given), the inhibition was 16.5%. Next, `COc1cccc(CNCCc2c[nH]c3ccccc23)c1OCc1ccccc1F`: 39.6% (active).

Regarding `Cc1cc(C(=O)COC(=O)c2cccs2)c(C)n1-c1c(C)n(C)n(-c2ccccc2)c1=O`, the inhibition was -14.8%. `O=C(CN1C(=O)/C(=C\c2ccc(C(F)(F)F)cc2)Sc2ccccc21)NCc1ccco1`: the inhibition is 5.13%. Take `Oc1ccccc1-c1cc(-c2ccc(Cl)cc2)n[nH]1`: the inhibition was -4.03%. For the compound `COc1ccc(CNC(=O)COc2cccnc2[N+](=O)[O-])cc1`, the inhibition was 5.06%. `O=C(NCCc1ccccc1)C1CC1`: the inhibition is -22.6%. `Cc1cc(OC(C)C(=O)NC2CC(C)(C)NC(C)(C)C2)c2c(C)cc(=O)oc2c1` (stereo not given): the inhibition was 27.1% (active). With `Cc1ccc(NC(=S)N(CCN2CCCCC2)Cc2ccco2)cc1C`, the inhibition is 0.11%.

For `Cc1ccc(S(=O)(=O)n2cnc3ccccc32)c(C)c1`, the inhibition is 35.5% (active). On to `O=S(=O)(c1ccc(OCC(O)CN2CCN(c3ccccc3Cl)CC2)cc1)N1CCOCC1` (stereo not given), for which the inhibition is 26% (active). Turning to `Cc1ccccc1CN1C[C@@H]2C[C@@H](c3cn(C)nc3-c3ccccc3)N3CCC[C@@]23C1=O`, the inhibition was 25.5% (active). `CS(=O)(=O)N1CCc2nc(-c3ccccc3)sc2C1`: the inhibition is -4.29%. As for `CCOc1ccc(NC(=O)CCNC(=O)c2ccc(Br)cc2)cc1`, the inhibition is -13.4%. Next, `S=C(NCCc1ccccc1)Nc1ccccc1`: 21.5% (active); `CCOc1cc2[nH]c(=S)n(Cc3ccc(C(=O)N4CCN(C)CC4)cc3)c(=O)c2cc1OCC`: 2.37%; `c1ccc2c(c1)CSc1sccc1C2=C1CCNCC1`: 24.5% (active). Next, `Cc1cccc(OCC(=O)NC(=S)Nc2ccccc2N2CCOCC2)c1`: -14.9%; `O=C1CCN(Cc2ccc([N+](=O)[O-])cc2)CCN1[C@H](CO)Cc1ccccc1`: 0.55%; `Cc1ccc(NS(=O)(=O)c2ccc(-c3ccc(=O)[nH]n3)o2)c(C)c1`: -0.17%.

For `CCCCCc1ccc(-c2cn(Cc3ccc4ccccc4c3)nn2)cc1`, the inhibition is 2.3%. `CCOC(=O)C1=C(C)NC(=S)NC1c1cccs1` (stereo not given): the inhibition was -3.11%. Consider `COC(=O)CCC(=O)N1CCCC(CO)(Cc2ccccc2)C1` (stereo not given), for which the inhibition was -0.55%. As to `CC(Sc1nnc(COc2ccccc2)n1-c1ccccc1)C(=O)O` (stereo not given), the inhibition is 11%. In the case of `O=C(Nc1c2c(nn1-c1ccccc1)CS(=O)(=O)C2)C1CCCC1`, the inhibition is 4.15%. Turning to `COc1ccccc1N(C(=O)Cn1nnc2ccccc21)C(C(=O)NCc1ccco1)c1ccc(C)o1` (stereo not given), the inhibition was 27% (active). Turning to `CC1=CCC2C(=O)N(c3cccc(C(=O)NC(C)c4ccccc4)c3)C(=O)C2C1` (stereo not given), the inhibition was 0.74%. Next, `Cc1cc2c(cc1C)N(Cc1ccccc1)C1=NCCCN12`: 23.7% (active); `CN1CCN(c2ccccc2NC(=O)COc2ccc(C3CCCCC3)cc2)CC1`: -0.24%. `Cc1cc(=O)oc(C)c1C(=O)NC1CC(C)(C)NC(C)(C)C1`: the inhibition was 6.27%. In the case of `Cc1ccc(S(=O)(=O)NCc2ccc(C(=O)NC3CCC(C)CC3)cc2)cc1` (stereo not given), the inhibition is -11.8%.

As for `O=C(c1ccc(S(=O)(=O)N2CCCC2)cc1)N1CCN(c2ccccc2F)CC1`, the inhibition is -4.62%.

Turning to `CN1CCN(c2ccc(S(=O)(=O)N3CCCCC3)cc2NC(=O)Cc2ccccc2F)CC1`, the inhibition is 1.52%. On to `CC(C(=O)N1CCN(c2ccccc2F)CC1)c1ccc([N+](=O)[O-])cc1` (stereo not given), for which the inhibition was 35.6% (active). For `Cc1cc(NC(=O)Nc2c[nH]c(=O)[nH]c2=O)ccc1Br`, the inhibition was -12.8%.

For the compound `CC(=O)N1CCCc2cc(S(=O)(=O)N3CCCC(C(=O)N4CCN(c5cccc(Cl)c5)CC4)C3)ccc21` (stereo not given), the inhibition is 35.7% (active).

In the case of `O=C(CN(C(=O)CNC(=O)c1cccs1)c1cccc(F)c1)NC1CCCCC1`, the inhibition is 7.46%. Turning to `O=C(CSCc1ccc([N+](=O)[O-])cc1)Nc1cccc(C(=O)Nc2ccccc2C(=O)O)c1`, the inhibition was -8.22%.

As to `Cc1ccc(N(Cc2ccccc2O)C(=O)c2ccccc2F)cc1`, the inhibition is -15.3%. For `COc1ccc(S(=O)(=O)NCCc2c[nH]c3ccccc23)cc1OC`, the inhibition was -6.73%. Turning to `CCOC(CNC(=O)C1CCN(S(=O)(=O)c2ccc3nc4c(c(C(=O)O)c3c2)CC(C)CC4)CC1)OCC` (stereo not given), the inhibition was -21.9%.

Take `COc1cccc(/C=C(/CC(=O)Nc2ccc(N3CCOCC3)cc2)c2nc3ccccc3s2)c1`: the inhibition is -6.54%. On to `O=C(NCc1ccco1)c1nc2ncccn2n1`, for which the inhibition was -0.52%. Consider `COC(=O)c1ccc(CN2CCCC(C(=O)Nc3cccc(-n4cnnn4)c3)C2)cc1` (stereo not given), for which the inhibition was -3.8%.

Consider `CCCNC(=O)C(=O)Nc1cc2c3c(c1)CCC(=O)N3CCC2`, for which the inhibition is -11.2%.

`CCOc1ccc2nc(N(CCN(C)C)C(=O)c3ccc4ccccc4c3)sc2c1`: the inhibition is 3%. Regarding `COc1ccccc1C1C2=C(COC2=O)Nc2cc3c(cc21)OCO3` (stereo not given), the inhibition was 3.72%. Next, `Cc1cc(C)cc(OCC(=O)NC(C)c2ccccc2)c1` (stereo not given): -3.54%; `COc1ccc2cc(C(=O)NCC3CCCO3)[nH]c2c1` (stereo not given): -1.93%; `O=C(NCCNc1ccccc1[N+](=O)[O-])c1ccccc1F`: 2.99%.

Consider `CCOC(=O)Cn1c(CN(Cc2ccccc2)Cc2ccccc2)nc2c1c(=O)[nH]c(=O)n2C`, for which the inhibition is -9.45%. Take `CN(C)CCCN(C(=O)c1ccc(S(=O)(=O)N2CCCCCC2)cc1)c1nc2ccc(Br)cc2s1`: the inhibition is 28.6% (active). Next, `CCOCCCNCc1cc(Br)ccc1OCC`: 10.1%; `O=C(CN1C(=O)S/C(=C\c2ccccc2F)C1=O)NCCCn1ccnc1`: -12%. `Brc1c(CSc2nncc3ccccc23)nc2ccccn12`: the inhibition is -2.42%. For `Cc1cc(C)nc(N/N=C/c2ccc([N+](=O)[O-])o2)n1`, the inhibition was -3.49%. Regarding `CC1CCCCN1CC(=O)NCc1ccc2c(c1)OCO2` (stereo not given), the inhibition is -3.99%. For `O=C(NCc1ccco1)/C(=C/c1ccco1)NC(=O)c1ccccc1`, the inhibition was -4.86%. Next, `Cc1ccc(S(=O)(=O)N2CCC(C)CC2)cc1C(=O)NCc1ccccn1`: -11.1%.
